This note sets out measurements from PubChem BioAssay.

Calls of active or inactive are those of the source. Unless noted, no rule for the calls is given here.

For assay [1], the system named is Wnt5a (protein binding on small-molecule microarray). Kind of assay: Wnt5a binders on small-molecule microarray, primary screen, biophysical, 635/667 nm fluorescence (AID 1142).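 Also: fluorescence read at 667 nm with signal to noise per printed feature.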 The note with it: 635 nm fluorescence, higher = more signal.
Assay [2] in a line: cell viability in Huh7 cells, primary screen, cytotoxicity control for HCV replication inhibitor project, CellTiter-Glo luminescence, basal, 48 h (AID 1143).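 Also: Huh7 hepatoma cells carrying a hepatitis C replication reporter with no stimulus; test concentration not given here.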 The settings on record: Huh7 HCV replicon, higher = more signal, called active from +8 up or from −8 down. Background: ATP-based viability assays read luminescence as a measure of living cells.
Assay [3] can be described thus: P. aeruginosa biofilm formation inhibitors, primary screen, PAO1 strain, BacTiter-Glo luminescence, LB-PBS (AID 1144). The settings on record: 12 h, higher = more signal.
Assay [4] can be described thus: CREB reporter modulators without forskolin, primary screen, cell-based, PC12, CRE-LacZ reporter, unstimulated (AID 1145). The note with it: no forskolin, luminescence, 4.5 h, higher = more signal, called active from +8 up or from −8 down.
Assay [5] is described as follows: CREB reporter modulators under forskolin, primary screen, cell-based, PC12, CRE-LacZ reporter, forskolin-stimulated (AID 1146).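 Also: PC12 cells with 6xCRE LacZ reporter stimulated by forskolin 10 µM; beta-galactosidase reporter signal reflecting CREB driven transcription.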 The settings on record: luminescence, 4.5 h, higher = more signal, called active from +8 up or from −8 down.
For assay [6], the target named is Streptavidin (Streptomyces avidinii) (UniProt P22629). Kind of assay: streptavidin binders on small-molecule microarray, primary screen, artefact control for SMM compound annotation, biophysical, 635/667 nm fluorescence (AID 1147).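 Also: signal reflects streptavidin binding to arrayed compounds as a control protein.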 The settings on record: streptavidin binding, higher = more signal.
Sequence of Streptavidin (Streptomyces avidinii) (P22629 whole entry, looked up): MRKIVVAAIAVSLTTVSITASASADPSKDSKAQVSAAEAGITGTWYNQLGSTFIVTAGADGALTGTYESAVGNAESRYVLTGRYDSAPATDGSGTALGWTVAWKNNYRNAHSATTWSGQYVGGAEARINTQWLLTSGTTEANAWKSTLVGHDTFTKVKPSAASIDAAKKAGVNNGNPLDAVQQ
A short description of assay [7]: small-molecule binders of probe aInhba, primary screen, biochemical, small-molecule microarray, 635/667 nm fluorescence (AID 1148).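 Also: score merges 667nm spot fluorescence with signal-to-noise for antibody binding to printed compounds.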 The settings on record: higher = more signal.
In assay [8] the target is Torsin-1A (Homo sapiens) (UniProt O14656). Kind of assay: torsin A binders from cell lysate, primary screen, small-molecule microarray, wild-type, 635/667 nm (AID 1149). The settings on record: COS7 hTOR1A-WT lysate, 635 nm fluorescence, higher = more signal.
Sequence of Torsin-1A (Homo sapiens) (O14656 whole entry, looked up): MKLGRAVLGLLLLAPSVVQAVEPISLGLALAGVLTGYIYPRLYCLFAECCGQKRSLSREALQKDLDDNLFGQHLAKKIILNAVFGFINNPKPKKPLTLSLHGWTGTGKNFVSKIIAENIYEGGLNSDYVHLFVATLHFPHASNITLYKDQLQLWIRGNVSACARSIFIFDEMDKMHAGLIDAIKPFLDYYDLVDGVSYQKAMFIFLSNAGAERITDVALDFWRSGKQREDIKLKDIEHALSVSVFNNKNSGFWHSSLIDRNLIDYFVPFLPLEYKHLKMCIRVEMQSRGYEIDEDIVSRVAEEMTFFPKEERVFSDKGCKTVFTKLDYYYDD
The target is the same in assay [9]. Kind of assay: small-molecule binders of mutant TOR1A in lysate, primary screen, cell lysate, small-molecule microarray, COS7 lysate, 635/667 nm fluorescence (AID 1150).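 Also: score pools 667 nm emission and signal to noise measuring lysate protein binding.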 The settings on record: COS7 hTOR1A mutant lysate, 635 nm fluorescence, higher = more signal.
Assay [10] deals with Sonic hedgehog protein (Shh). Nature of the assay: small-molecule binders of Shh protein, primary screen, biochemical, small-molecule microarray, 635/667 nm fluorescence (AID 1151).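 Also: Shh protein binding to compounds spotted on small-molecule microarray slides; score combines spot fluorescence intensity with signal-to-noise across triplicate slides.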 The note with it: small-molecule microarray binding, 635 nm fluorescence; higher = more signal.
Assay [11] in a line: E. coli DRC41 culture turbidity changes, primary screen, E. coli filamentation inducer project, strain DRC41, OD650, 48 h (AID 1152).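 Also: E. coli MC1000 strain DRC41 lacking acrAB efflux pump and sulA.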 The settings on record: E. coli DRC41 (acrAB sulA), higher = more signal, called active from +8 up or from −8 down.
Assay [12] is described as follows: small-molecule binders of probe aLefty1, primary screen, biochemical, small-molecule microarray, 635/667 nm fluorescence (AID 1153).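 Also: score merges spot fluorescence with signal-to-noise ratio from the scanned slide images.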 The settings on record: higher = more signal.
A short description of assay [13]: PSAC antagonists in infected red cells, primary screen, cell-based, P. falciparum Indochina, OD700, 1 h (AID 1154). The note with it: P. falciparum Indochina infected RBC osmotic lysis, higher = more signal, called active from +8 up or from −8 down.
Assay [14] in a line: PSAC antagonists in infected red cells, primary screen, cell-based, P. falciparum Indochina, OD700, 2 h (AID 1155).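 Also: lysis reports solute entry through the parasite surface anion channel PSAC; channel blockers reduce lysis of infected cells.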 The note with it: P. falciparum Indochina infected erythrocytes, osmotic lysis OD700; higher = more signal, called active from +8 up or from −8 down.
A short description of assay [15]: osmotic lysis modulators in infected erythrocytes, primary screen, PSAC antagonist project, cell-based, P. falciparum Indochina, OD700, 3 h (AID 1156). The settings on record: higher = more signal, called active from +8 up or from −8 down.
Assay [16] in a line: PSAC antagonists in infected red cells, primary screen, cell-based, P. falciparum Indochina, OD700, 18 h (AID 1157). The note with it: P. falciparum Indochina infected erythrocytes, osmotic lysis OD700, 18 h; higher = more signal, called active from +8 up or from −8 down.
Assay [17] is described as follows: modulators of S6 phosphorylation in cells, primary screen, cell-based, A549, cytoblot, luminescence, serum-stimulated (AID 1158).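 Also: serum-stimulated A549 lung adenocarcinoma cells; signal is phosphorylated S6 detected by cytoblot immunostaining with HRP secondary.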 The settings on record: A549 phospho-S6 cytoblot, 5 h, higher = more signal.
Assay [18] deals with NADPH oxidase 2 (Homo sapiens) (UniProt P04839). Nature of the assay: NOX2-dependent H2O2 signal modulators, primary screen, NOX inhibitor project, cell-based, HEK293-NOX2, PMA-stimulated, Amplex Red fluorescence (AID 1159). Also: test concentration not given here. The note with it: 45 min, higher = more signal, called active from +8 up or from −8 down.
Sequence of NADPH oxidase 2 (Homo sapiens) (P04839 whole entry, looked up): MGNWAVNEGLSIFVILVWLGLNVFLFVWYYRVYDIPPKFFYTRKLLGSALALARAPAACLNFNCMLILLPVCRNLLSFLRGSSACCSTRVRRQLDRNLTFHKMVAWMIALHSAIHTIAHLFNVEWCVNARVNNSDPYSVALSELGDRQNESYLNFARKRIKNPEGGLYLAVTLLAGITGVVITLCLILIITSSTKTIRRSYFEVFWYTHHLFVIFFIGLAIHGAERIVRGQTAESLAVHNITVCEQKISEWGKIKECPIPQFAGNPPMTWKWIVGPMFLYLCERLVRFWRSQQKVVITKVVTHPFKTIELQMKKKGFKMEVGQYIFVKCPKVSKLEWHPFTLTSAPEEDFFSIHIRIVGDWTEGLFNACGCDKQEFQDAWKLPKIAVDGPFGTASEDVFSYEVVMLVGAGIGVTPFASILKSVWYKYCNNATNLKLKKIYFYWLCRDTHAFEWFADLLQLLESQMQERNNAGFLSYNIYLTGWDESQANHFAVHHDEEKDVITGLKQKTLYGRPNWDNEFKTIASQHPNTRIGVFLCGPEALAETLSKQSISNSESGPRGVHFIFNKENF
The target of assay [19] is NADPH oxidase 4 (Homo sapiens) (UniProt Q9NPH5). Kind of assay: NOX4-dependent H2O2 signal modulators, primary screen, NOX inhibitor project, cell-based, HEK293-NOX4, tetracycline-induced, Amplex Red fluorescence (AID 1160). The note with it: 45 min, higher = more signal, called active from +8 up or from −8 down.
Sequence of NADPH oxidase 4 (Homo sapiens) (Q9NPH5 whole entry, looked up): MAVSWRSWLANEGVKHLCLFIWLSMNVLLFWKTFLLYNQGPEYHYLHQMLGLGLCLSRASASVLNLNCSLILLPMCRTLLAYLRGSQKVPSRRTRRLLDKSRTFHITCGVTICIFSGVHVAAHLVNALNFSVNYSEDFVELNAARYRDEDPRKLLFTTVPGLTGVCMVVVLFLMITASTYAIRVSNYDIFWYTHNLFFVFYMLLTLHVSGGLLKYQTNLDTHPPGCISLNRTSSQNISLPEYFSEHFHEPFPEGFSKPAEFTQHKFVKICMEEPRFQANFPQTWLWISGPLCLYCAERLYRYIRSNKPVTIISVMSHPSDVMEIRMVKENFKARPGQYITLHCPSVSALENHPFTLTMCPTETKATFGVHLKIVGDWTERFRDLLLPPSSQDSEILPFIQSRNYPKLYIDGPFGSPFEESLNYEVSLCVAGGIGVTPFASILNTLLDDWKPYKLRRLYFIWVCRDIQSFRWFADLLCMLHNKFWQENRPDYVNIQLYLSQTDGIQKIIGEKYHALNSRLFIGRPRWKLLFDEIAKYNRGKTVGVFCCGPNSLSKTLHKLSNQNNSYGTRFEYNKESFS
Assay [20] has as its target NADPH oxidase 5 (Homo sapiens) (UniProt Q96PH1). Kind of assay: NOX5-dependent H2O2 signal modulators, primary screen, NOX inhibitor project, cell-based, HEK293-NOX5, Amplex Red fluorescence (AID 1161). The note with it: HEK293-NOX5, ionomycin, 45 min, higher = more signal.

Sequence of NADPH oxidase 5 (Homo sapiens) (Q96PH1 whole entry, looked up): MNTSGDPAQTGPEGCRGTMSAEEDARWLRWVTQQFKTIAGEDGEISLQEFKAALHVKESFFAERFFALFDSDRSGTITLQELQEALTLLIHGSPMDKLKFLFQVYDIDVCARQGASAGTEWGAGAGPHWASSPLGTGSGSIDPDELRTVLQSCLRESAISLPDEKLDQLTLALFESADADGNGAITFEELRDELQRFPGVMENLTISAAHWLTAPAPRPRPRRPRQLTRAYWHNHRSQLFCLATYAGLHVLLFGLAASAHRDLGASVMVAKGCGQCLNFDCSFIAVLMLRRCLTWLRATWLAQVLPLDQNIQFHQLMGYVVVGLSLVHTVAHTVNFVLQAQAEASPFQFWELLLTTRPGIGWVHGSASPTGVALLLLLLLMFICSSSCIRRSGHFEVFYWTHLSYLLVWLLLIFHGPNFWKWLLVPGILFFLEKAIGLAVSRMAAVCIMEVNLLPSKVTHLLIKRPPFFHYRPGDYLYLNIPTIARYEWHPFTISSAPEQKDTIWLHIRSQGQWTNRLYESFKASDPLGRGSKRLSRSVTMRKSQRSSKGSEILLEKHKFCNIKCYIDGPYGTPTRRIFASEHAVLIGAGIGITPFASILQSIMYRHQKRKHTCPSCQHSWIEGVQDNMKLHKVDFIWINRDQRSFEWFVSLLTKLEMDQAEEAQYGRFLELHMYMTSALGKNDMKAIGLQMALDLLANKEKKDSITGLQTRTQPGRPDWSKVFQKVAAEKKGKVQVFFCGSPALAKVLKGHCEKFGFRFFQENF

Regarding `O=C1C[C@@](C(=O)NCc2ccccc2)(c2ccc([N+](=O)[O-])cc2)[C@@H](c2ccc(CO)cc2I)N1CC12CC3CC(CC(C3)C1)C2`, the composite z-score is 0.77 in assay [1]; 0.0117 in [6]; -0.246 in [7]; 0.585 with Torsin-1A (Homo sapiens) [8]; 0.825 with Torsin-1A (Homo sapiens) [9]; 2.06 in assay [10]. In assay [12], this compound registered a composite z-score of -0.641. Further, the z-score in assay [2] was -5.74 (inactive); in assay [3] it was -1.67 (inactive); in assay [4], -0.709 (inactive); in assay [5], -0.038 (inactive); in assay [11], 0.832 (inactive); in [13], 8.97 (active). Moreover, the z-score in [14] is 1.41 (inactive); in assay [15] it was 2.53 (inactive); in [16], 0.301 (inactive); in [17], 2.5; in [18] it was -1.38 (inactive); in assay [19] it was -4.29 (inactive). Also, the z-score in assay [20] was -3.82.
For the compound `COc1ccc(C#Cc2ccc3c(c2)[C@]2(C(=O)N3)[C@H](C(=O)N3CCCCCCC3)[C@H]3C(=O)O[C@H](c4ccccc4)[C@H](c4ccccc4)N3[C@@H]2c2ccc(O)cc2)cc1`, the composite z-score was found to be 0.696 in [1]; 0.627 in assay [6]; 0.939 in [7]; 0.589 with Torsin-1A (Homo sapiens) [8]; 1.42 in the assay with Torsin-1A (Homo sapiens) [9]; 1.6 in [10]. This compound displayed a composite z-score in [12] of 2.04. The z-score is -0.71 (inactive) in assay [2]; -0.768 (inactive) in assay [3]; 0.0653 (inactive) in assay [4]; -0.202 (inactive) in assay [5]; -0.821 (inactive) in assay [11]; 0.445 (inactive) in [13]. Further, the z-score is 0.391 (inactive) in [14]; -0.562 (inactive) in [15]; 0.271 (inactive) in assay [16]; -0.0624 in assay [17]; 0.697 (inactive) in [18]; 0.174 (inactive) in [19]. For the same compound, the z-score in assay [20] was found to be 0.00156.
In the case of `COCCOC(=O)N1C(=O)[C@@]2(c3cc(C#CCNC(N)=O)ccc31)[C@H](c1ccc(O)cc1)N1[C@H](c3ccccc3)[C@H](c3ccccc3)OC(=O)[C@H]1[C@@H]2C(=O)N1CCN(c2ncccn2)CC1`, the composite z-score was 0.0474 in assay [1]; 0.374 in [6]; -0.0898 in [7]; 0.652 with Torsin-1A (Homo sapiens) [8]; 0.747 with Torsin-1A (Homo sapiens) [9]; 0.905 in [10]. Moreover, the composite z-score in assay [12] is -0.191. For the same compound, the z-score in assay [2] was 0.259 (inactive); in assay [3], -0.648 (inactive); in [4] it was -0.589 (inactive); in [5], -0.249 (inactive); in assay [11] it was -0.279 (inactive); in assay [13], 2.78 (inactive). For the same compound, the z-score in assay [14] was 1.32 (inactive); in assay [15] it was 0.528 (inactive); in [16] it was 0.973 (inactive); in [17] it was -0.43; in assay [18], 1.23 (inactive); in [19], -0.121 (inactive). The compound further showed a z-score in assay [20] of 1.13.
Turning to `O=C1[C@@]23C=C(Br)[C@H](C[C@@H]2COC3)[C@@]12CO2`, the composite z-score in assay [1] is 0.731; in assay [6], -0.129; in assay [7] it was -0.0986; in the assay with Torsin-1A (Homo sapiens) [8], 0.283; with Torsin-1A (Homo sapiens) [9], 0.276; in assay [10] it was 0.497. The compound further came in with a composite z-score in [12] of -0.217. The z-score is 0.762 (inactive) in assay [2]; 0.461 (inactive) in [3]; -0.329 (inactive) in assay [4]; 2.56 (inactive) in assay [5]; -1.07 (inactive) in [11]; 0.297 (inactive) in assay [13]. Moreover, the z-score in [14] is 0.0503 (inactive); in [15], -0.497 (inactive); in assay [16] it was 0.258 (inactive); in [17] it was -0.679; in [18] it was 0.249 (inactive); in assay [19] it was 0.218 (inactive). This compound also came in with a z-score in assay [20] of 0.139.
